Laboratory results published in PubChem BioAssay (EPA / NIEHS).
Where “and” joins values, the source holds several entries; their conditions need not be identical. Equal entries are not always repeated. A structure can be active in one record and inactive in another. Calls of active or inactive are those of the source. How the source made its calls: active means hit-call score of the fitted dose curve at least 0.9, where 1 is the maximum; inactive means score below 0.9.

What was measured:
[1] = read-out: Interleukin-8 (IL8), CXCL8 (gene 3576); experiment: BSK_IMphg_IL8: BioMAP Diversity Plus: IMphg Assay for Interleukin-8 (IL8) Biomarker Activity (AID 2284277); details: primary human endothelial cells with macrophages
Procedure, shortened: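 Co-culture of human venular endothelial cells and macrophages exposed to chemicals for 24 h; IL-8 quantified by ELISA and compared against the DMSO baseline, with SRB total-protein staining in parallel cultures for cytotoxicity.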

[2] = read-out: Intercellular Adhesion Molecule 1 (ICAM1), ICAM1 (gene 3383); experiment: BSK_BE3C_ICAM1: BioMAP Diversity Plus: BE3C Assay for Intercellular Adhesion Molecule 1 (ICAM1) Biomarker Activity (AID 2284278); details: primary human bronchial epithelial cells;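 further: cell-surface ICAM-1 protein level quantified by ELISA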
Procedure, shortened: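 Measured by ELISA: ICAM-1 expressed by primary human bronchial epithelial cells 24 h after compound treatment, with upward-direction fitting versus DMSO vehicle.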

[3] = read-out: Interferon-inducible T-cell alpha chemoattractant (ITAC), CXCL11 (gene 6373); experiment: BSK_BE3C_ITAC: BioMAP Diversity Plus: BE3C Assay for Interferon-inducible T-cell alpha chemoattractant (ITAC) Biomarker Activity (AID 2284279); details: primary human bronchial epithelial cells
Procedure, shortened: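 ELISA for I-TAC in primary human bronchial epithelial cultures 24 h post-treatment, fitted relative to DMSO baseline in positive direction. Cytotoxicity checked in parallel cultures by sulforhodamine B protein staining.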

[4] = read-out: Interleukin-8 (IL8), CXCL8 (gene 3576); experiment: BSK_BE3C_IL8: BioMAP Diversity Plus: BE3C Assay for Interleukin-8 (IL8) Biomarker Activity (AID 2284280); details: primary human bronchial epithelial cells
Procedure, shortened: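 ELISA read-out of IL-8 in human lung bronchial epithelial primary cell cultures, 24 h post-dosing; endpoint analysed as signal increase relative to DMSO baseline.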

[5] = read-out: Epidermal growth factor receptor (EGFR), EGFR (gene 1956); experiment: BSK_BE3C_EGFR: BioMAP Diversity Plus: BE3C Assay for Epidermal growth factor receptor (EGFR) Biomarker Activity (AID 2284281); details: primary human bronchial epithelial cells
Procedure, shortened: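 Primary human lung bronchial epithelial cells; compound, 24 h; EGFR measured by ELISA; positive-direction fit vs DMSO baseline.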

KRT18 (gene 3875) = experiment: BSK_BE3C_Keratin818: BioMAP Diversity Plus: BE3C Assay for Keratin 818 Biomarker Activity (AID 2284282); details: primary human bronchial epithelial cells
Procedure, shortened: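 BE3C: human bronchial epithelial primary cells, 24 h exposure, Keratin 8/18 ELISA; DMSO = negative control/baseline; cytotoxicity by parallel SRB stain (0.1% SRB after 10% TCA fixation, 560 nm).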

[6] = read-out: Matrix Metallopeptidase 9 (MMP9), MMP9 (gene 4318); experiment: BSK_BE3C_MMP9: BioMAP Diversity Plus: BE3C Assay for Matrix Metallopeptidase 9 (MMP9) Biomarker Activity (AID 2284283); details: primary human bronchial epithelial cells
Procedure, shortened: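 Human primary bronchial epithelial cells in the BE3C system were dosed with compound for 24 h. MMP-9 was measured by ELISA, and the positive-direction response was fitted relative to DMSO as baseline. Parallel SRB staining gauged cytotoxicity.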

[7] = read-out: Plasminogen activator inhibitor-1 (PAI1), SERPINE1 (gene 5054); experiment: BSK_CASM3C_PAI1: BioMAP Diversity Plus: CASM3C Assay for Plasminogen activator inhibitor-1 (PAI1) Biomarker Activity (AID 2284284); details: primary human coronary artery smooth muscle cells;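 further: PAI-1 protein level measured by ELISA 24 h after dosing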
[8] = read-out: Monocyte Chemoattractant Protein-1 (MCP1), CCL2 (gene 6347); experiment: BSK_hDFCGF_MCP1: BioMAP Diversity Plus: hDFCGF Assay for Monocyte Chemoattractant Protein-1 (MCP1) Biomarker Activity (AID 2284285); details: primary human foreskin fibroblasts
Procedure, shortened: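 Human foreskin fibroblasts (hDFCGF system) were exposed to compound and secreted MCP-1 was measured by ELISA after 24 hours. Activity was fitted relative to DMSO. Cytotoxicity was checked by SRB total-protein staining in parallel cultures.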

[9] = read-out: Vascular cell adhesion molecule 1 (VCAM1), VCAM1 (gene 7412); experiment: BSK_IMphg_VCAM1: BioMAP Diversity Plus: IMphg Assay for Vascular cell adhesion molecule 1 (VCAM1) Biomarker Activity (AID 2284286); details: primary human endothelial cells with macrophages
Procedure, shortened: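 Human venular endothelial cells co-cultured with macrophages; VCAM-1 quantified by ELISA 24 h after dosing, fitted in the positive direction against DMSO. Cytotoxicity was checked in parallel cultures by SRB total-protein staining (0.1% SRB after 10% TCA fixation, 560 nm).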

[10] = read-out: Intercellular Adhesion Molecule 1 (ICAM1), ICAM1 (gene 3383); experiment: BSK_hDFCGF_ICAM1: BioMAP Diversity Plus: hDFCGF Assay for Intercellular Adhesion Molecule 1 (ICAM1) Biomarker Activity (AID 2284287); details: primary human foreskin fibroblasts
Procedure, shortened: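 Primary human foreskin fibroblasts (hDFCGF system) dosed with chemical; ICAM-1 quantified by ELISA at 24 h relative to DMSO. Parallel SRB total-protein staining to assess overt cytotoxicity.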

CD40, CD40 (gene 958) = experiment: BSK_IMphg_CD40: BioMAP Diversity Plus: IMphg Assay for CD40 Biomarker Activity (AID 2284288); details: primary human endothelial cells with macrophages
Procedure, shortened: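 Venular endothelial cells co-cultured with macrophages (human primary), CD40 measured by ELISA 24 h after dosing. Positive-direction fit vs DMSO baseline; cytotoxicity tracked by SRB total-protein staining in parallel cultures.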

[11] = read-out: TIMP metallopeptidase inhibitor 2 (TIMP2), TIMP2 (gene 7077); experiment: BSK_hDFCGF_TIMP2: BioMAP Diversity Plus: hDFCGF Assay for TIMP metallopeptidase inhibitor 2 (TIMP2) Biomarker Activity (AID 2284289); details: primary human foreskin fibroblasts
Procedure, shortened: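 Primary human foreskin fibroblasts in the hDFCGF system, dosed for 24 h; TIMP-2 level measured by ELISA, fitted in the positive direction against DMSO; cytotoxicity checked in parallel by sulforhodamine B total protein staining.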

[12] = read-out: Interleukin-1 alpha (IL1a), IL1A (gene 3552); experiment: BSK_IMphg_IL1a: BioMAP Diversity Plus: IMphg Assay for Interleukin-1 alpha (IL1a) Biomarker Activity (AID 2284290); details: primary human endothelial cells with macrophages
Procedure, shortened: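 Human venular endothelial cells co-cultured with macrophages, IMphg system. IL-1α is measured by ELISA 24 h after dosing and fitted in the positive direction against DMSO. Cytotoxicity is assessed by SRB staining of parallel cultures.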

[13] = read-out: E-selectin (Homo sapiens) (UniProt P16581); experiment: BSK_IMphg_ESelectin: BioMAP Diversity Plus: IMphg Assay for Eselectin Biomarker Activity (AID 2284291); details: primary human endothelial cells with macrophages
Procedure, shortened: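 Human venular endothelial cell–macrophage co-culture, E-selectin measured by ELISA 24 h after chemical dosing. Signal fitted in the positive direction against DMSO as negative control and baseline.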

[14] = BSK_IMphg_SRB: Viability Assessment in the BioMAP Diversity Plus: IMphg Assay (AID 2284292); details: primary human endothelial cells with macrophages;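 further: measured one day after compound addition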
Procedure, shortened: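 Human venular endothelial cells with macrophages, 24 h after chemical dosing; total protein by 0.1% SRB staining after 10% TCA fixation, read at 560 nm. Positive-direction fitting versus DMSO baseline.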

[15] = read-out: Macrophage colony-stimulating factor (MCSF), CSF1 (gene 1435); experiment: BSK_IMphg_MCSF: BioMAP Diversity Plus: IMphg Assay for Macrophage colony-stimulating factor (MCSF) Biomarker Activity (AID 2284293); details: primary human endothelial cells with macrophages
Procedure, shortened: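 Co-culture of human venular endothelial cells and macrophages, 24 hours of chemical exposure. M-CSF quantified by ELISA, with parallel SRB total-protein staining for cytotoxicity; activity fitted relative to DMSO.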

[16] = read-out: Interleukin-10 (IL10), IL10 (gene 3586); experiment: BSK_IMphg_IL10: BioMAP Diversity Plus: IMphg Assay for Interleukin-10 (IL10) Biomarker Activity (AID 2284294); details: primary human endothelial cells with macrophages
Procedure, shortened: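 Human venular endothelial cells cocultured with macrophages, dosed 24 h; IL-10 measured by ELISA, activity relative to DMSO. Cytotoxicity assessed in parallel cultures by sulforhodamine B total-protein staining.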

[17] = BSK_IMphg_SRB.Mphg: Macrophage Viability Assessment in the BioMAP Diversity Plus: IMphg Assay (AID 2284295); details: primary human endothelial cells with macrophages
Procedure, shortened: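 Venular endothelial cells co-cultured with macrophages, read 24 h after dosing. Total protein measured by 0.1% SRB staining after 10% TCA fixation, absorbance at 560 nm. Fitted in positive direction against DMSO baseline.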

[18] = read-out: Thrombomodulin, THBD (gene 7056); experiment: BSK_LPS_Thrombomodulin: BioMAP Diversity Plus: LPS Assay for Thrombomodulin Biomarker Activity (AID 2284296); details: primary human HUVEC with PBMC
Procedure, shortened: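 Human umbilical vein endothelial cells co-cultured with PBMC and stimulated with LPS; cell-surface thrombomodulin measured by ELISA 24 hours after compound. Gain or loss versus DMSO; cytotoxicity checked by SRB staining in parallel cultures.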

Measured: AC50

Sequence of E-selectin (Homo sapiens) (P16581 whole entry, looked up): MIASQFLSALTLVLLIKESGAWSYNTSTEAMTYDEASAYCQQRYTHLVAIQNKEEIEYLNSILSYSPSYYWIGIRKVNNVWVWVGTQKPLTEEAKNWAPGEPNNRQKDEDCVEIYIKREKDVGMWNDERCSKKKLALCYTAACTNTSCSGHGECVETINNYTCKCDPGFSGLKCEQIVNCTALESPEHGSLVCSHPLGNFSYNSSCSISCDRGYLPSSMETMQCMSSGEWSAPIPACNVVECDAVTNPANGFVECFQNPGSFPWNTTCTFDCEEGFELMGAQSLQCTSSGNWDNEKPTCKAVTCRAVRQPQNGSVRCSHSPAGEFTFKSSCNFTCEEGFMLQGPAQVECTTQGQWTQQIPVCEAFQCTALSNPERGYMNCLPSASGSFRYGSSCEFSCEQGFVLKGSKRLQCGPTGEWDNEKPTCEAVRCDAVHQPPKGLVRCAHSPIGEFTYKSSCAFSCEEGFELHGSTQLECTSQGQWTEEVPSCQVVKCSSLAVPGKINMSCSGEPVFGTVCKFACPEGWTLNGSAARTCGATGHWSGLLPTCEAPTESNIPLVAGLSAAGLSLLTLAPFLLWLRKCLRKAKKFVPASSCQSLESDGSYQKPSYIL

Cn1cnc([N+](=O)[O-])c1Sc1ncnc2nc[nH]c12
active: [9] 9.14 µM | CD40, CD40 (gene 958) 16.4 µM | [13] 2.5 µM and 9.29 µM | [15] 14.7 µM and 8.87 µM | [16] 12.6 µM
inactive: [1] | [2] | [3] | [4] | [5] | KRT18 (gene 3875) | [6] | [7] | [8] | [9] | [10] | CD40, CD40 (gene 958) | [11] | [12] | [14] | [17] | [18]
